This is a sample that favours compounds with a hit; in the whole collection about 1.3% have one here.
KAT2A inh = GCN5L2 (KAT2A) acetyltransferase inhibition | GCN5L2 HAT assay, ThioGlo1 CoA-SH fluorescence | 0.21% of 390,000 active | Potency, µM (doses to about 58.9 µM), for inactives: at the top dose activity change, negative = inhibition, actives largely listed as inhibitors | Q92830 | AID 504327; further: potency means the concentration at half of the fitted maximal effect
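Fluorescence readout, Ex340nm/Em540nm: ThioGlo1 (50uM final) reacts with free CoA thiol released as 20nM GCN5L2 acetylates H3(1-25) peptide (75uM) using acetyl-CoA (70uM). Compound and enzyme sat 15 min beforehand; 20 min room-temperature reaction.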
Pin1 inhibitor = human Pin1 inhibition. Pin1 FP peptide displacement, HiFluor488, 10 min. Potency, µM (doses to about 115 µM), without a hit: at the highest dose activity, negative = inhibition, actives largely listed as inhibitors. 0.009% of 390,000 active. AID 504891; active means well fitted inhibition curve with a large enough effect in the polarisation, with a control signal flat, not every such curve was filed as active; inconclusive means small, poorly fitted or top-dose-only effect, or effect the other way, or a change in a side signal; inactive means no such curve, though single readings can be large or run the other way; the % refers to the polarisation; further: potency means the concentration at half of the fitted maximal effect
Target sequence (Q13526 whole entry, looked up): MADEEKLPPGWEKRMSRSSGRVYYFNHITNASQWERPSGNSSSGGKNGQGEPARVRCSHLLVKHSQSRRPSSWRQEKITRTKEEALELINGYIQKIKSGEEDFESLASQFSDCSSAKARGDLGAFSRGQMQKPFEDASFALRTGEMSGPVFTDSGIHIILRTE
TrxR1 substrate = is turned over as a substrate by rat TrxR1 | purified TrxR1 substrate turnover, NADPH consumption readout | Potency, µM (titrated, usually from 114 µM), without a hit: top-dose activity change, negative = substrate turnover | 0.01% of 390,000 active; further: potency means the concentration at half of the fitted maximal effect; nearly all actives have a fitted effect of over 50% in size
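Rat TrxR1, dispensed at 90 nM, was prereduced with 400 uM NADPH (final) for 5 min at ~22 deg C, then incubated with compound 15 min before 400 uM selenite. A first-read NADPH fluorescence drop versus no-compound background flagged substrates.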
Giardia kill = kills Giardia lamblia; AID 540267; 0.15% of 340,000 active; Giardia lamblia trophozoite viability; activity change, % at 7.66 µM, hits read low; in the data active means activity change below about -80%; inconclusive means between about -30% and that limit;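 further: parasites exposed to compound for two days anaerobically before the ATP read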
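Media and compound were dispensed first, then trophozoites at 100 cells/well; plates sat 48 hrs at 37 deg C without oxygen before ATP luminescence reagent was added and read after 15-30 min at room temperature.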
rTrxR1 inhibitor = blocks rat thioredoxin reductase 1 | recombinant rTrxR1, NADPH fluorescence consumption, selenite substrate | Potency, µM (top dose mostly 114 µM), for the others: at the highest dose activity change, negative = inhibition, hits mostly inhibitors | 1% of 390,000 active | AID 588453; further: potency means the concentration at half of the fitted maximal effect; nearly all actives have a fitted effect of over 65% in size
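Rat TrxR1 (90 nM in the dispensed reagent) was pre-reduced with 400 uM NADPH for 5 min at room temperature, then incubated with compound for 15 min. After 400 uM selenite was added, NADPH fluorescence (Ex 340/Em 450 nm) was followed for 8 min.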
GALK inh = galactokinase (human) inhibition | Purified GALK, Kinase-Glo residual ATP luminescence | AID 1868 | 0.007% of 270,000 active | P51570 | Potency, µM (doses to about 57.5 µM), without a hit: at the highest dose activity change, negative = inhibition, actives largely listed as inhibitors; further: potency means the concentration at half of the fitted maximal effect
Target sequence (P51570 whole entry, looked up): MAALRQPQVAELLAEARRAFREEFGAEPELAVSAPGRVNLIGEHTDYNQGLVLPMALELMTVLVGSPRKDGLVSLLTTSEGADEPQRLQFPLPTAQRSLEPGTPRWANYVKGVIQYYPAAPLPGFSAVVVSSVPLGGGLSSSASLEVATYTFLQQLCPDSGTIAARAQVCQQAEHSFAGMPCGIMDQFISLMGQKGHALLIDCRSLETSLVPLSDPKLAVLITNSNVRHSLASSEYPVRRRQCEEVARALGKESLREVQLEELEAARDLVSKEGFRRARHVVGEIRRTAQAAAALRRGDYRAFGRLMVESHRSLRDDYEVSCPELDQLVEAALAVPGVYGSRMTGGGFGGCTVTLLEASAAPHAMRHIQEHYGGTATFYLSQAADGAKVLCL
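Luminescence from leftover ATP (Ultra-Glo luciferase/luciferin) served as read-out after a 1 h room-temperature reaction of 5 nM GALK with 35 uM ATP and 100 uM galactose.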
Active calls of the source: *; u = inconclusive; x = not tested or not shown; [ ] = dose if it differs, or a comment. Unless noted, the call rests on the fitted dose curve; in most records, active means well fitted curve in the direction sought with a large enough effect; inconclusive means small, poorly fitted or top-dose-only effect, or another doubt; inactive means no such curve, though single readings can be large; an effect the other way counts as inactive or inconclusive. On the % scale 0 is the no-effect control and ±100 the full control effect.

SMILES	KAT2A inh	Pin1 inhibitor	TrxR1 substrate	Giardia kill	rTrxR1 inhibitor	GALK inh
CCOC(=O)C1=C(CNCc2ccccc2)NC(=O)NC1c1ccc(C)cc1 (stereo not given)	-8.4%	8.1%	-0.5%	x	4.6%	x
COc1ccc(C(=O)CCN2CCCCCC2)cc1	-3.1%	5.0%	6.5%	-4.1	0.794µM*	2.3%
COc1cc(C(C#N)N2CCC(c3ccccc3)=N2)ccc1O (stereo not given)	-6.6%	0.1%	-4.0%	6.2	22.4µM*	-0.3%
O=S(=O)(c1ccc2c(c1)OCCO2)N1CCN(S(=O)(=O)c2ccc3nc(Cl)c(Cl)nc3c2)CC1	x	0.5%	x	x	x	x
CC(C)(O)C#Cc1ccc([C@@H]2C[C@H]3CN(c4ccccc4)C(=O)[C@]34CCCN24)s1	14.0%	5.5%	-10.3%	-29.6	u	1.3%
O=Cc1ccc(N2N=C(c3ccccc3)CC2c2ccccc2)cc1 (stereo not given)	0.7%	44.2%	35.6%	-29.0	14.5%	-3.8%
Nc1ccc(S(=O)(=O)N2CCN(S(=O)(=O)c3ccc4c(c3)OCCO4)CC2)cc1	x	3.6%	x	x	x	x
N/C(=N\O)c1ccc([N+](=O)[O-])s1	4.2%	-1.1%	-3.3%	-88.2*	-9.0%	1.1%
O=C(CCNc1ccccc1)c1cccc([N+](=O)[O-])c1	-10.5%	2.9%	3.2%	-3.4	1.58µM*	0.2%
COc1ccc(C2Nc3ccccc3C(=O)N2Cc2ccccc2C)cc1COc1ccc(NC(C)=O)cc1 (stereo not given)	x	7.6%	x	x	x	x
O=C1CSC(=S)N1/N=C/C=C/c1ccccc1	-27.6%	3.8%	-7.2%	0.5	28.2µM*	x
O=C(CNc1ccc2ccccc2c1)N/N=C/c1ccc([N+](=O)[O-])o1	0.7%	-8.2%	0.1%	-90.9*	-14.2%	0.2%
COc1ccc(-n2nc([N+](=O)[O-])c(=NCCC3=CCCCC3)n2O)cc1	-19.4%	-6.7%	-10.3%	-90.7*	11.7%[57.1 µM]	-3.2%
Oc1c(Br)cc(Br)cc1/C=N/c1nccs1	-4.0%	-10.4%	-6.2%	3.9	35.5µM*	x
O=C1/C(=C/c2cccs2)SC(=S)N1NS(=O)(=O)c1ccccc1	-1.8%	-0.5%	-12.3%	1.9	-26.4%	-12.3%
S=C(Nc1ccccc1)Nc1nccs1	-12.1%	-0.3%	11.5%[57.1 µM]	-22.8	u	-1.3%
O=C(O)CC/C(=N\Nc1ccc(S(=O)(=O)N2CCCC2)cc1[N+](=O)[O-])c1cccs1	-7.2%	-14.1%	-13.2%	-16.0	-13.2%	-1.5%
Cc1ccc(-c2nc(C)c(CCNS(=O)(=O)c3ccccc3F)s2)cc1	0.3%	8.9%	-1.4%[57.1 µM]	x	21.3%[57.1 µM]	x
O=C(NC(=O)c1c(F)cccc1F)Nc1cccc(Oc2ncc(Cl)cn2)c1	x	-2.3%	-2.7%	10.5	-5.6%	x
Oc1cccc(C(Nc2ccccn2)c2ccc3cccnc3c2O)c1Cl (stereo not given)	-16.3%	12.1%	2.7%	x	u	x
COc1cccc(C2c3c(ncn(-c4ccccn4)c3=N)Oc3ccc4ccccc4c32)c1 (stereo not given)	x	28.1%	x	x	x	x
COCCn1c(=O)c(-c2ccc(F)cc2)nc2cnc(OC)nc21	-10.1%	x	x	x	x	x
O=C(O)C(S)C(S)C(=O)O (stereo not given)	x	x	-4.1%	-11.4	u	x
CCCc1nc2c(=O)n(C)c(=O)nc-2n(C)n1	-4.4%	u	u	u	-100.9%	1.78µM*
CN(C)CCN(Cc1ccccc1)S(=O)(=O)c1ccc(-c2ccc(=O)[nH]n2)s1	2.0%	-5.0%	10.9%	-17.4	39.8µM*	-0.6%
SMILES	KAT2A inh	Pin1 inhibitor	TrxR1 substrate	Giardia kill	rTrxR1 inhibitor	GALK inh
CCOc1ccc2nc(N3CCN(C(=O)CS(=O)(=O)c4ccc(F)cc4)CC3)sc2c1	-1.9%	u	-3.3%[57.1 µM]	x	7.1%[57.1 µM]	x
Cc1cc2nc(-c3ccc(SCC(=O)N4CCN(C(=O)c5ccco5)CC4)nc3)[nH]c2cc1C	u	u	42.6%	u	12.6µM*	1.9%
Cc1ccc(NC(=S)NC(=O)C2CCCC2)cc1C	-11.4%	-7.8%	-18.4%	-10.3	u	6.3%
CC(C(=O)O)N1C(=O)/C(=C/C=C/c2ccco2)SC1=S (stereo not given)	7.94µM*	x	-17.6%	-12.2	14.1µM*	-1.9%
COC(=O)N1C(=O)[C@@](c2ccccc2)(C2CCCC2)N1C(=O)OC	0.8%	-0.5%	-6.1%	-1.3	8.91µM*	x
C/C=C/C=C\C(=O)Nc1cccc(C2=NOC3(C2)C[C@@H](C(N)=O)N(C(=O)/C(C)=C/C)C3)c1 (stereo not given in full)	23.5%	31.6%	2.4%[57.1 µM]	4.6	11.2µM*	4.2%
N#CC1=C(N)C2=CCCC[C@H]2[C@H](c2ccc(Br)cc2)C1(C#N)C#N	6.6%	u	3.5%	2.4	5.01µM*	-0.6%
COc1cc2nc(N3CCCCC3)nc(NC(C)C)c2cc1OC	x	x	60.1%	x	-4.6%	x
C=C1c2c(Cl)ccc(O)c2C(O)=C2C(=O)[C@]3(O)C(O)=C(C(N)=O)C(=O)C(N(C)C)C3C(O)C12 (stereo not given in full)	25.1µM*	x	x	x	x	x
COc1ccc(C(=O)CN2CCN(c3ccc(F)cc3)CC2)cc1OC	u	-6.3%	1.6%	-29.6	20µM*	1.0%
COc1ccc2nc(-c3ccc(N(C)C)cc3)sc2c1	x	13.3%	x	x	x	x
Cc1ccc(CNC(=O)CCCOc2cc(=O)n(C)c3ccccc23)o1	0.0%	-0.2%	-4.1%	-2.9	39.8µM*	-2.1%
CCOC(=O)c1cn(-c2nc(-c3ccc(Cl)c(Cl)c3)cs2)c2c(F)c(N3CCOCC3)c(F)cc2c1=O	2.51µM*	3.3%	2.4%	-11.3	-1.8%	3.3%
Cn1ccnc1SCc1ccc([N+](=O)[O-])cc1	0.794µM*	-9.5%	8.3%[57.1 µM]	-2.0	2.9%	3.1%
CCN(CC(=O)Nc1c(F)cccc1F)C(=O)c1cccc(S(=O)(=O)N2CCCCCC2)c1	-13.8%	-4.7%	-3.6%	u	19.3%	x
CCc1nn(CC(=O)N2CCCCC2)c(=O)c2cc3sc(C)cc3n12	0.5%	-7.7%	2.1%	x	20.7%	x
O=C(NCCNc1ccc([N+](=O)[O-])cc1)c1cccc(Br)c1	-2.5%	1.5%	-0.2%[57.1 µM]	7.7	-7.7%[57.1 µM]	x
COc1ccc(-c2nnc(C)c3nocc23)cc1	-4.6%	u	-5.6%	-8.9	20µM*	3.0%
COc1ccc(C2C(C#N)=C(N)Oc3cc(O)ccc32)cc1C (stereo not given)	-8.0%	12.2%	-1.2%	-5.7	15.8µM*	-2.1%
CCOc1ccc(-c2cc(CCCC(=O)NCCc3cc(OC)c(OC)c(OC)c3)no2)cc1	1.0%	-9.4%	2.0%	x	3.3%	x

High-throughput results as filed in PubChem.
